experiment: hepatitis C replication reporter changes, two-sided – Huh7 cells, luciferase reporter, HCV replication inhibitor project, primary screen (AID 1109); settings: Huh7 HCV replicon luciferase reporter, 48 h; higher = more signal;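 also: huh7 hepatoma cells harbouring a luciferase neomycin HCV replicon reporter; luciferase luminescence as measure of HCV replicon replication; test concentration not given here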

**Q.** Which z-score does the source give for `C=CCOC(=O)[C@H]1[C@@H]2C(=O)O[C@@H](c3ccccc3)[C@@H](c3ccccc3)N2[C@@H](c2ccc(OCCOC(=O)[C@@H]3C[C@@H]4C(=O)N5CCC[C@H]5C(=O)N4[C@@H]3c3cccc(OCCO)c3)cc2)[C@]12C(=O)Nc1ccccc12` here?
**A.** -1.24

**Q.** With `CCCCCCC#C[Si](O[C@H](c1ccccc1)c1cn([C@H](CO)Cc2ccccc2)nn1)(C(C)C)C(C)C` as the compound, how does the z-score read?
**A.** -0.462

**Q.** Which z-score does the source give for `COc1ccc([Si](C)(C)[C@H]2[C@H](CC(=O)N3CCC[C@H]3CO)O[C@@]3(C(=O)N(Cc4cccc(N5C(=O)c6cccc7cccc5c67)c4)c4ccccc43)[C@@H]2C)cc1` here?
**A.** -3.12

**Q.** For `CC(C)C[C@@H]1NC(=O)[C@H]2C[C@@H](C(=O)NCCCCCCN(C)C)[C@@H](c3ccc(O)cc3)N2C1=O`, which z-score is on record?
**A.** 0.414

**Q.** Which z-score does the source give for `CN1C(=O)C2C=CC(C(O)C3CC=CCC3)N(NC(=O)OC(C)(C)C)C2C1=O` (stereo not given) here?
**A.** -0.0017

**Q.** For `O=C1OCCC/C=C\[C@H]2OC34C=CCN(CCN5CCOCC5)C(=O)[C@H]3N(CCCO)C(=O)[C@@H]4C12` (stereo not given in full), which z-score is on record?
**A.** -0.61

**Q.** Which z-score does the source give for `Cc1ccc(S[C@]2(C(=O)NCC(F)(F)F)CC(=O)N(C(C)C)[C@@H]2c2ccc(CO)cc2I)cc1` here?
**A.** -1.76

**Q.** For `CCCCCN1CC=CC23O[C@@H]4/C=C\CCCOC(=O)C4[C@H]2C(=O)N(CCCO)[C@@H]3C1=O` (stereo not given in full), which z-score is on record?
**A.** -0.549

**Q.** Which z-score does the source give for `CN(C)C(=O)[C@]1(Cc2ccccc2N=[N+]=[N-])N=C(c2ccc(OCCCO)cc2)O[C@@H]1c1ccccc1` here?
**A.** -1.85

**Q.** Which z-score does the source give for `COCCOC(=O)N1C(=O)[C@@]2(c3cc(C#CC4=CCCCC4)ccc31)[C@H](C(=O)Nc1nc3ccccc3s1)[C@H]1C(=O)O[C@H](c3ccccc3)[C@H](c3ccccc3)N1[C@@H]2c1ccccc1OCCO` here?
**A.** -1.66

**Q.** With `CN1C(=O)C2C=CC(C(O)c3cccs3)N(Nc3ccccc3)C2C1=O` (stereo not given) as the compound, how does the z-score read?
**A.** -0.304

**Q.** Which z-score does the source give for `CCc1oc(CC[C@@H](CO)NC(=O)NCCn2cc(C3(O)CCCCC3)nn2)c(C(=O)OC)c1C(=O)OC` here?
**A.** 0.524

**Q.** For `C=C[C@H](COC(C)=O)N(C(=O)OC(C)(C)C)S(=O)(=O)c1ccc(Br)cc1`, which z-score is on record?
**A.** -0.757

**Q.** Which z-score does the source give for `C[N+](C)(C)CCCCNC(=O)[C@H]1C[C@H]2C(=O)N[C@@H](Cc3ccccc3)C(=O)N2[C@H]1c1ccc(O)cc1` here?
**A.** -0.72

**Q.** With `CCOC(=O)[C@H]1C/C=C/C[C@H](C(=O)OCC)C(=O)O[C@H]2[C@@H](OC)O[C@H](CO)[C@@H](OC(=O)Nc3cccc(F)c3)[C@@H]2OC1=O` as the compound, how does the z-score read?
**A.** -3.56

**Q.** For `NCCCCCNC(=O)[C@@H]1C[C@@H]2C(=O)N[C@@H](Cc3ccccc3)C(=O)N2[C@@H]1c1cccc(OCCO)c1`, which z-score is on record?
**A.** -0.988

**Q.** For `C=CCOC(=O)[C@H]1[C@@H]2C(=O)O[C@@H](c3ccccc3)[C@@H](c3ccccc3)N2[C@@H](c2ccc(OCCOC(=O)[C@@H]3C[C@@H]4C(=O)N[C@@H](CCCCN(C)C)C(=O)N4[C@@H]3c3ccc(O)cc3)cc2)[C@]12C(=O)Nc1ccc(I)cc12`, which z-score is on record?
**A.** -2.99

**Q.** For `CC(C)C[C@H]1NC(=O)[C@@]23C(=O)N[C@@H](Cc4ccccc4)C2[C@H](C)[C@@]2(C)O[C@H]2C3/C=C/C/C=C\CNC(=O)[C@H](Cc2ccccc2)NC1=O` (stereo not given in full), which z-score is on record?
**A.** -1.32

**Q.** Which z-score does the source give for `CCOC(=O)[C@H]1CC=C2CC1C(=O)N1CCC[C@@H]1[C@@H]2O[Si](C)(C)C(C)(C)C` (stereo not given in full) here?
**A.** -3.01

**Q.** For `COc1ccc([Si](C)(C)[C@H]2[C@H](CC(=O)N3Cc4ccccc4C[C@H]3CO)O[C@@]3(C(=O)N(Cc4ccc(N5CCC5=O)cc4)c4ccccc43)[C@@H]2C)cc1`, which z-score is on record?
**A.** -3.99

**Q.** For `O=C1C2C=CC(C(O)C(c3ccccc3)c3ccccc3)N(n3cnnc3)C2C(=O)N1Cc1ccccc1` (stereo not given), which z-score is on record?
**A.** -0.832

**Q.** For `O=C(O)[C@@]1(CCS(=O)(=O)c2ccccc2)COC(c2ccc(OCCCO)cc2)=N1`, which z-score is on record?
**A.** -0.615

**Q.** With `C[C@]1(C(=O)NC2CC2)c2ccccc2C(=O)N(Cc2cc(C(F)(F)F)cc(C(F)(F)F)c2)[C@H]1c1ccc(CO)cc1` as the compound, how does the z-score read?
**A.** -0.106

**Q.** Which z-score does the source give for `CCCC[C@@H]1C[C@H]1[C@@H](NC(=O)c1ccco1)c1ccc(C(=O)OC)cc1` here?
**A.** -1.07

**Q.** Which z-score does the source give for `O=C1O[C@H](c2ccccc2)[C@H](c2ccccc2)N2[C@H]1[C@@H](C(=O)Nc1nc3ccccc3s1)[C@]1(C(=O)Nc3ccc(C#CCCO)cc31)[C@H]2c1ccc(OCCO)cc1` here?
**A.** -1.65
